Experimental data: paper PMC4336329 (PLoS ONE, 2015)
In all, about 310,000 compounds went through this assay and about 2,200 (0.71%) showed an effect of 50% or more. Effects have a minus sign here. For the sample, strong results were picked, then their nearest neighbours and some compounds at random.

target: human ether-à-go-go-related gene (hERG) potassium channel (human, UniProt Q12809); test: primary screen, population patch clamp on CHO cells stably expressing hERG; higher = less effect of the substance
Sequence (Q12809 whole entry, looked up): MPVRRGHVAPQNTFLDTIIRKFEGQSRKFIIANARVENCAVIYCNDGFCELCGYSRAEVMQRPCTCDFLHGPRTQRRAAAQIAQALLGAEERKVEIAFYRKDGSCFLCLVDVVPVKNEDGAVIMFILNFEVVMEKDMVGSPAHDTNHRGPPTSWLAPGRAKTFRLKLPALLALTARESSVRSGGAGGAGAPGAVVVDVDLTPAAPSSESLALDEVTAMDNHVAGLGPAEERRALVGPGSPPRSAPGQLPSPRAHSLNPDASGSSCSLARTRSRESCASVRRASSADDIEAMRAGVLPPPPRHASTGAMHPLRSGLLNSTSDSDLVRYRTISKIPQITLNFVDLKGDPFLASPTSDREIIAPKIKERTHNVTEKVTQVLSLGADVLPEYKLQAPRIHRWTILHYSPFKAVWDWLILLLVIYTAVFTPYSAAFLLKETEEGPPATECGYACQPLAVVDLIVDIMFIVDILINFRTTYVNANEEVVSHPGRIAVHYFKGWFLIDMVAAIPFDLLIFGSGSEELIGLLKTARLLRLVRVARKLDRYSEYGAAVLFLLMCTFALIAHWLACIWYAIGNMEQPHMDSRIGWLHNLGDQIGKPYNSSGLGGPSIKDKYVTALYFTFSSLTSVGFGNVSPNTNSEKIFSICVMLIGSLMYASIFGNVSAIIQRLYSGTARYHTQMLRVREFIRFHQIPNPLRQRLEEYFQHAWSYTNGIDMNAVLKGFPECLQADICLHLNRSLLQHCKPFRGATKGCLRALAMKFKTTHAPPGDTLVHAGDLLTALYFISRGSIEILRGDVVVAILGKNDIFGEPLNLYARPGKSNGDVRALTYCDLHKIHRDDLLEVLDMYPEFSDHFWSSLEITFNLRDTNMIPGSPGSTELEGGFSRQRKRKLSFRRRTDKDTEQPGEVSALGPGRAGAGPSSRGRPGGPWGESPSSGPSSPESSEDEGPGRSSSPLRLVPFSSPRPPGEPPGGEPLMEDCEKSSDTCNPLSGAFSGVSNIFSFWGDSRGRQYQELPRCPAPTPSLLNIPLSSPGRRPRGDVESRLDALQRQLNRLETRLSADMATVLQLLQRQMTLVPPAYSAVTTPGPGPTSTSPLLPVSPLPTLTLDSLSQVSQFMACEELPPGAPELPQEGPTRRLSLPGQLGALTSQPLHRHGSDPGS

Row | Structure (SMILES) | hERG current change (%, negative = inhibition) at 1uM [%]
1 | COc1ccc(Br)c(C(=O)OCC(=O)NC2CCCCCC2)c1 | -1.39
2 | COC(=O)c1sc(S(=O)(=O)N2CCC(C(N)=O)CC2)c(C(=O)OC)c1C | -10.8
3 | COc1ccc(C2c3ccc(O)cc3Oc3ncn4nc(-c5ccccn5)nc4c32)cc1OC (stereo not shown) | -50.1
4 | CC1(c2ccccc2)CC(C)(C)N2C(=O)C3(C(C#N)=C(N)Oc4cc(O)ccc43)c3cccc1c32 (stereo not shown) | 6.18
5 | CC(C)c1cc(NCCCN2CCOCC2)n2c(nc3ccccc32)c1C#N | -55.7
6 | CC(C)n1c(O)c(N=Nc2ccc(Cl)nn2)c2ccccc21 | 10.7
7 | COc1ccc(OC)c(CN2CCC(CO)(CCOc3ccccc3)CC2)c1 | -30
8 | Cl.c1ccc2c(c1)N1CCN=C1N2CCN1CCCCC1 | 3.76
9 | NNC(=O)c1cncn1-c1ccc(F)cc1 | 12.3
10 | Cc1cccc(NC(=O)CN2CCN(C(=O)C3CCN(C(=O)/C=C/c4ccccc4)CC3)CC2)c1C | -56.6
11 | COC(=O)C(C)Sc1nc2c(c(=O)[nH]c(=O)n2C)n1CCCc1ccccc1 (stereo not shown) | -70.1
12 | COc1ccc(Cl)cc1NC(=O)CSc1nnc(Cc2cccn2C)n1-c1ccc(F)cc1 | 2.71
13 | COc1ccccc1C(=O)Nc1ccnn1C1CCN(Cc2cnn(C)c2C)CC1 | -28.8
14 | COc1ccc(C(CNC(=O)CN2C(=O)NC3(CCCC3)C2=O)N(C)C)cc1 (stereo not shown) | 13.2
15 | CC1CCC(NC(=O)Cn2c3c(c(-c4ccccc4Cl)cc2=O)CCC3)CC1 (stereo not shown) | 9.99
16 | Cc1ccc(CC(=O)NC2CCN(Cc3ccccc3)CC2)cc1 | 7.9
17 | CC(C)=CC(=O)N1CCCC(N2CCN(c3ccc(F)cc3)CC2)C1 (stereo not shown) | 19.1
18 | COc1ccc(C(=O)Nc2c(C)ccc3nsnc23)cc1[N+](=O)[O-] | 3.23
19 | CCOC(=O)c1ccc2c(c1)n(CC)c(C)[n+]2CC.[I-] | 1.24
20 | O=C1CCC(/C=C/c2ccccc2)=NN1Cc1ccc(Cl)c(Cl)c1 | 2.78
21 | CCN1CCN(c2nc3c(c(=O)[nH]c(=O)n3C)n2CCCc2ccccc2)CC1 | -81.5
22 | CC(C)(C)C(=O)N1NC(=Nc2ccccc2)SC1(C)C | 7.38
23 | CCOC(=O)C1CCN(CC(=O)c2c(C)[nH]c3cc(C)ccc23)CC1 | -26.8
24 | COc1ccccc1C(C)Nc1nc(-c2cccnc2)nc2ccccc12 (stereo not shown) | 12.2
25 | CC[C@]12CCCN3CCc4c(n(c5ccccc45)C(=O)C1)C32 (stereo partly shown) | -50.5
26 | CCOC(=O)C(C)(C)N(Cc1ccc(Cl)cc1)S(=O)(=O)c1ccc(Cl)c([N+](=O)[O-])c1 | 13.2
27 | COC(C(=O)Nc1ccc(S(=O)(=O)Nc2ccc(C)c(C)c2)cc1)c1ccccc1 (stereo not shown) | 1.3
28 | Cc1oc(-c2cccc(Cl)c2)nc1CN1CCC(C(=O)NCCCN2CC(C)CC(C)C2)CC1 (stereo not shown) | 13.9

Row | Structure (SMILES) | hERG current change (%, negative = inhibition) at 1uM [%]
29 | Cl.OCCCN1CCN(CCCOc2ccccc2-c2ccccc2)CC1 | -57.7
30 | CCOC(=O)C1CCCN(CC(=O)Nc2c(C(=O)OC)[nH]c3ccc(Br)cc23)C1 (stereo not shown) | -3.53
31 | O=C(O)CCn1cc(C=C2C(=O)NC(=O)NC2=O)c(-c2cc3ccccc3oc2=O)n1 | 20.6
32 | Nc1[nH]c(N=NC(=O)c2ccccc2O)c2ccccc12 | -57.5
33 | CCN1CCN(c2ncnc3sc(C)c(-c4ccccc4)c23)CC1 | -25.9
34 | Cc1ccc2nc3c(cc(C(=O)NC4CCCC4)c(=N)n3C3CCCCC3)c(=O)n2c1 | -86.2
35 | CCc1nc(SCC(=O)NC2CC2)c2c(C)c(C)sc2n1 | -4.16
36 | COc1ccc(CCNCC(O)COc2cccc(C(C)=O)c2)cc1OC.O=C(O)C(=O)O (stereo not shown) | 16
37 | O=C(NCCN1CCOCC1)/C(=C/c1ccccc1)NC(=O)c1ccccc1 | 3.35
38 | CCN(CC(=O)NCc1ccc(F)cc1)S(=O)(=O)c1ccc(C)cc1 | -13.7
39 | C=C(C)CN1C(=O)c2ccccc2C1=O | 4.89
40 | O=C(Nc1ccccc1)c1cc(S(=O)(=O)N2CCCCC2)ccc1N1CCOCC1 | 12.6
41 | Cl.N=c1n(CCN2CCCCC2)c2ccccc2n1CC(O)c1ccc(Cl)c(Cl)c1 (stereo not shown) | -70.4
42 | CC(=O)c1ccc(NC(=O)COC(=O)c2c[nH]c3ccccc23)cc1 | 14.4
43 | COc1ccc(C(=O)C2CCCN(C3Cc4ccccc4C3)C2)c(OC)c1 (stereo not shown) | -68.2
44 | COc1ccc(CCNC(=O)C(=O)Nc2ccc3c(c2)OCCO3)cc1OC | 14.4
45 | NC(=S)Nc1cccc2cc3ccccc3cc12 | 0.594
46 | CC(=O)c1cc(C(=O)N2CCCC(CCC(=O)N(C)CCc3ccccn3)C2)cs1 (stereo not shown) | 9.12
47 | CSCCC(=O)N(C)CC1CCCN(CCc2cccc(C(F)(F)F)c2)C1 (stereo not shown) | -55.1
48 | O=C(Cc1ccc(F)cc1)N1CCN(c2ccc([N+](=O)[O-])cc2)CC1 | -45.8
49 | N=c1c2c(-c3ccccc3)c(-c3ccccc3)n(Cc3ccccc3)c2ncn1CCCn1ccnc1 | -32
50 | COc1ccc(CN2CCN(C(C)C)C(CCO)C2)cc1Cn1cccn1 (stereo not shown) | 12
51 | O=C(C[n+]1cccc(CNC(=O)c2ccc(OC(F)F)cc2)c1)c1ccccc1.[Cl-] | 2.3
52 | COc1ccc(OCCN2CCN(C(=O)c3ccc(OC)c(OC)c3)CC2)cc1 | -35.6
53 | COc1cccc(S(=O)(=O)Nc2noc3ccccc23)c1 | 14
54 | O=C(NC1CCCCCC1)c1cc(=O)[nH]c2ccc(S(=O)(=O)N3CCOCC3)cc12 | 1.03
55 | C=CCn1c(SCC(=O)NCc2ccc3c(c2)OCO3)nnc1-c1cccnc1 | 8.01
